Out of some 5,500 compounds screened, about 2,000 (36%) were called active. About 18% were inconclusive and are not listed. The list shows a part of the results. Values without a mark were called inactive. Cut-off read from the data, not from the text of the source: active = normalized growth mostly below about 0.91 (no sharp cut-off); inconclusive = no clear call, values can overlap the other calls; inactive = mostly above about 0.92.
Test: chemical genetic growth profiling, strain panel (AID 1159580);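 note: tested at 20 µM; growth read once vehicle control cultures reached saturation at 30 °C; 1 = growth at the plate median or of vehicle wells; lower values mean less growth of the strain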
Settings: S. cerevisiae deletion strains, growth OD
[1] = locus YDL101C, strain DUN1, hits give low values
[2] = locus YHR030C, strain SLT2, hits give low values

Q: Which normalized growth (locus YAR019C, strain CDC15, hits give low values) does the source give for `Cc1c(Cc2ccc(F)cc2)c(=O)oc2cc(O)ccc12` here?
A: The normalized growth was 0.973.

Q: What about the normalized growth (locus YBL105C, strain PKC1, hits give low values) of the same compound?
A: The normalized growth was 0.986.

Q: And the normalized growth (locus YBR135W, strain CKS1, hits give low values)?
A: The normalized growth was 0.98.

Q: What about the normalized growth (locus YBR136W, strain MEC1, hits give low values) of the same compound?
A: The normalized growth was 0.963.

Q: And the normalized growth (locus YBR160W, strain CDC28, hits give low values)?
A: The normalized growth was 0.981.

Q: What about the normalized growth (locus YDL017W, strain CDC7, hits give low values) of the same compound?
A: The normalized growth was 0.983.

Q: What about the normalized growth (locus YDL028C, strain MPS1, hits give low values) of the same compound?
A: Its normalized growth is 0.976.

Q: What about the normalized growth [1] of the same compound?
A: Its normalized growth is 0.979.

Q: And the normalized growth (locus YDL108W, strain KIN28, hits give low values)?
A: The normalized growth was 0.978.

Q: What about the normalized growth (locus YDL132W, strain cdc53, hits give low values) of the same compound?
A: The normalized growth was 0.978.

Q: What about the normalized growth (locus YDL214C, strain PRR2, hits give low values) of the same compound?
A: The normalized growth was 0.967.

Q: And the normalized growth (locus YDR052C, strain DBF4, hits give low values)?
A: Its normalized growth is 0.987.

Q: And the normalized growth (locus YDR054C, strain cdc34, hits give low values)?
A: Its normalized growth is 0.975.

Q: And the normalized growth (locus YDR226W, strain ADK1, hits give low values)?
A: The normalized growth was 0.987.

Q: And the normalized growth (locus YDR477W, strain SNF1, hits give low values)?
A: Its normalized growth is 0.971.

Q: What about the normalized growth (locus YER123W, strain YCK3, hits give low values) of the same compound?
A: The normalized growth was 0.99.

Q: What about the normalized growth (locus YER133W, strain GLC7, hits give low values) of the same compound?
A: The normalized growth was 0.977.

Q: And the normalized growth (locus YFL009W, strain cdc4, hits give low values)?
A: Its normalized growth is 0.973.

Q: And the normalized growth (locus YFL029C, strain CAK1, hits give low values)?
A: Its normalized growth is 0.97.

Q: And the normalized growth (locus YFR003C, strain YPI1, hits give low values)?
A: The normalized growth was 0.985.

Q: And the normalized growth (locus YFR019W, strain FAB1, hits give low values)?
A: The normalized growth was 0.988.

Q: What about the normalized growth (locus YFR028C, strain CDC14, hits give low values) of the same compound?
A: The normalized growth was 0.972.

Q: And the normalized growth (locus YGR040W, strain KSS1, hits give low values)?
A: Its normalized growth is 0.954.

Q: And the normalized growth (locus YGR052W, strain FMP48, hits give low values)?
A: The normalized growth was 1.02.

Q: And the normalized growth (locus YGR092W, strain DBF2, hits give low values)?
A: Its normalized growth is 0.944.

Q: What about the normalized growth [2] of the same compound?
A: Its normalized growth is 0.83 (active).

Q: And the normalized growth (locus YHR079C, strain IRE1, hits give low values)?
A: Its normalized growth is 0.91.

Q: And the normalized growth (locus YHR082C, strain KSP1, hits give low values)?
A: Its normalized growth is 0.968.

Q: What about the normalized growth (locus YHR205W, strain SCH9, hits give low values) of the same compound?
A: Its normalized growth is 0.958.

Q: What about the normalized growth (locus YIL147C, strain SLN1, hits give low values) of the same compound?
A: The normalized growth was 0.983.

Q: And the normalized growth (locus YJL095W, strain BCK1, hits give low values)?
A: Its normalized growth is 0.923.

Q: What about the normalized growth (locus YJL128C, strain PBS2, hits give low values) of the same compound?
A: Its normalized growth is 0.956.

Q: What about the normalized growth (locus YJL157C, strain FAR1, hits give low values) of the same compound?
A: The normalized growth was 0.966.

Q: What about the normalized growth (locus YJR016C, strain ILV3, hits give low values) of the same compound?
A: The normalized growth was 0.982.

Q: What about the normalized growth (locus YJR066W, strain TOR1 (second series), hits give low values) of the same compound?
A: Its normalized growth is 0.976.

Q: What about the normalized growth (locus YJR066W, strain TOR1, hits give low values) of the same compound?
A: The normalized growth was 0.957.

Q: What about the normalized growth (locus YKL048C, strain ELM1, hits give low values) of the same compound?
A: Its normalized growth is 0.969.

Q: And the normalized growth (locus YKL067W, strain YNK1, hits give low values)?
A: Its normalized growth is 0.979.

Q: And the normalized growth (locus YKL101W, strain HSL1, hits give low values)?
A: Its normalized growth is 0.967.

Q: What about the normalized growth (locus YKL193C, strain SDS22, hits give low values) of the same compound?
A: Its normalized growth is 0.976.

Q: What about the normalized growth (locus YKL203C, strain TOR2, hits give low values) of the same compound?
A: The normalized growth was 1.01.

Q: And the normalized growth (locus YLR113W, strain HOG1, hits give low values)?
A: The normalized growth was 0.903.

Q: What about the normalized growth (locus YLR133W, strain CKI1, hits give low values) of the same compound?
A: Its normalized growth is 0.968.

Q: And the normalized growth (locus YLR403W, strain SFP1, hits give low values)?
A: The normalized growth was 0.969.

Q: And the normalized growth (locus YML070W, strain DAK1, hits give low values)?
A: Its normalized growth is 0.999.

Q: What about the normalized growth (locus YMR001C, strain CDC5, hits give low values) of the same compound?
A: The normalized growth was 0.978.

Q: And the normalized growth (locus YMR205C, strain PFK2 (second series), hits give low values)?
A: The normalized growth was 0.974.

Q: And the normalized growth (locus YMR277W, strain FCP1, hits give low values)?
A: Its normalized growth is 0.974.

Q: And the normalized growth (locus YNL006W, strain LST8, hits give low values)?
A: Its normalized growth is 0.975.

Q: What about the normalized growth (locus YNL020C, strain ARK1, hits give low values) of the same compound?
A: The normalized growth was 0.96.

Q: What about the normalized growth (locus YNL161W, strain CBK1, hits give low values) of the same compound?
A: Its normalized growth is 0.974.

Q: What about the normalized growth (locus YNL183C, strain NPR1, hits give low values) of the same compound?
A: The normalized growth was 0.939.

Q: And the normalized growth (locus YNL207W, strain RIO2, hits give low values)?
A: Its normalized growth is 0.97.

Q: And the normalized growth (locus YNL222W, strain SSU72, hits give low values)?
A: Its normalized growth is 0.976.

Q: What about the normalized growth (locus YNL307C, strain MCK1 (second series), hits give low values) of the same compound?
A: Its normalized growth is 0.984.

Q: And the normalized growth (locus YOL078W, strain AVO1, hits give low values)?
A: The normalized growth was 0.973.

Q: And the normalized growth (locus YOL136C, strain PFK27, hits give low values)?
A: The normalized growth was 0.964.

Q: And the normalized growth (locus YOR061W, strain CKA2, hits give low values)?
A: The normalized growth was 0.957.

Q: What about the normalized growth (locus YOR119C, strain RIO1, hits give low values) of the same compound?
A: The normalized growth was 0.977.

Q: What about the normalized growth (locus YOR231W, strain MKK1, hits give low values) of the same compound?
A: Its normalized growth is 0.926.

Q: And the normalized growth (locus YOR329C, strain SCD5, hits give low values)?
A: Its normalized growth is 0.979.

Q: And the normalized growth (locus YPL031C, strain PHO85, hits give low values)?
A: The normalized growth was 0.947.

Q: What about the normalized growth (locus YPL153C, strain RAD53, hits give low values) of the same compound?
A: Its normalized growth is 0.962.

Q: And the normalized growth (locus YPL204W, strain HRR25, hits give low values)?
A: Its normalized growth is 0.98.

Q: What about the normalized growth (locus YPL209C, strain IPL1, hits give low values) of the same compound?
A: Its normalized growth is 0.982.

Q: What about the normalized growth (locus YPL256C, strain CLN2, hits give low values) of the same compound?
A: Its normalized growth is 0.899.

Q: What about the normalized growth (locus YPR025C, strain CCL1, hits give low values) of the same compound?
A: The normalized growth was 0.977.

Q: What about the normalized growth (locus YPR106W, strain ISR1, hits give low values) of the same compound?
A: The normalized growth was 0.984.

Q: What about the normalized growth (locus YPR111W, strain DBF20, hits give low values) of the same compound?
A: The normalized growth was 0.971.

Q: What about the normalized growth (strain NNK1, hits give low values) of the same compound?
A: Its normalized growth is 0.984.

Q: And the normalized growth (strain TSCII, hits give low values)?
A: Its normalized growth is 0.978.

Q: With `CCCc1cc(=O)c2ccc(O)cc2o1` as the compound, how does the normalized growth (locus YAL013W, strain DEP1, hits give low values) read?
A: The normalized growth was 0.975.

Q: And the normalized growth (locus YBR229C, strain ROT2, hits give low values)?
A: The normalized growth was 1.

Q: And the normalized growth (locus YCL061C, strain MRC1, hits give low values)?
A: Its normalized growth is 0.976.

Q: And the normalized growth [1]?
A: Its normalized growth is 0.947.

Q: What about the normalized growth (locus YDL134C, strain PPH21, hits give low values) of the same compound?
A: Its normalized growth is 0.996.

Q: What about the normalized growth (locus YDR150W, strain NUM1, hits give low values) of the same compound?
A: The normalized growth was 0.967.

Q: What about the normalized growth (locus YEL061C, strain CIN8, hits give low values) of the same compound?
A: The normalized growth was 1.

Q: And the normalized growth (locus YGR078C, strain PAC10, hits give low values)?
A: Its normalized growth is 0.969.

Q: And the normalized growth [2]?
A: The normalized growth was 0.919.

Q: And the normalized growth (locus YHR087W, strain rtc3, hits give low values)?
A: The normalized growth was 1.03.

Q: And the normalized growth (locus YJR043C, strain POL32, hits give low values)?
A: The normalized growth was 1.

Q: And the normalized growth (locus YJR075W, strain HOC1, hits give low values)?
A: The normalized growth was 1.01.

Q: What about the normalized growth (locus YLR039C, strain RIC1, hits give low values) of the same compound?
A: The normalized growth was 0.957.

Q: And the normalized growth (locus YLR058C, strain SHM2 (second series), hits give low values)?
A: The normalized growth was 0.986.

Q: And the normalized growth (locus YLR085C, strain ARP6, hits give low values)?
A: Its normalized growth is 0.964.

Q: What about the normalized growth (locus YLR262C, strain YPT6, hits give low values) of the same compound?
A: The normalized growth was 1.01.

Q: And the normalized growth (locus YML094W, strain GIM5, hits give low values)?
A: Its normalized growth is 1.02.

Q: And the normalized growth (locus YMR219W, strain ESC1, hits give low values)?
A: Its normalized growth is 0.998.

Q: What about the normalized growth (locus YMR263W, strain SAP30, hits give low values) of the same compound?
A: The normalized growth was 0.995.

Q: What about the normalized growth (locus YNL128W, strain TEP1, hits give low values) of the same compound?
A: Its normalized growth is 0.97.

Q: What about the normalized growth (locus YNL153C, strain GIM3, hits give low values) of the same compound?
A: The normalized growth was 0.993.

Q: What about the normalized growth (locus YNL298W, strain CLA4 (second series), hits give low values) of the same compound?
A: The normalized growth was 0.971.

Q: And the normalized growth (locus YNL322C, strain KRE1, hits give low values)?
A: Its normalized growth is 0.966.

Q: And the normalized growth (locus YNR030W, strain Alg12, hits give low values)?
A: Its normalized growth is 0.985.

Q: What about the normalized growth (locus YOL006C, strain TOP1, hits give low values) of the same compound?
A: Its normalized growth is 0.933.

Q: And the normalized growth (locus YPL055C, strain LGE1, hits give low values)?
A: The normalized growth was 1.05.

Q: What about the normalized growth (locus YPL241C, strain CIN2, hits give low values) of the same compound?
A: Its normalized growth is 0.988.

Q: And the normalized growth (locus YPR135W, strain CTF4, hits give low values)?
A: The normalized growth was 0.943.

Reference: PubChem BioAssay AID1159580 (chemical genetic matrix, 2015)
